Data: ChEMBL document CHEMBL4513216, “Probing the Open Global Health Chemical Diversity Library for Multistage-Active Starting Points for Next-Generation Antimalarials” (ACS Infect Dis, 2020)
The whole screen tested about 69,000 compounds, of which about 8,600 (12%) showed an effect of 50% or more. The sample as a whole holds a higher share of strong results than the screen did.

Each molecule was assayed on Plasmodium berghei (assay: Screen against P. berghei liver stage (PbLuc), transformed with Luciferase, at 10uM). Settings: tested at 10 uM.
Assay type: functional, HepG2
O=C(O)C1CCCN1c1nc(C2CC2)cc(C(F)(F)F)n1 (stereo not given) was tested, and the INHIBITION was 14.3%. Work on COCCCN(C)c1cc(C(F)(F)F)nc(-c2cccnc2)n1 yielded an INHIBITION of 59.4%. For Cc1cc(C)cc(OCC(=O)N2CCC2)c1, the INHIBITION was -5.22%. With COCCNC(=O)c1c(-n2cnnn2)sc2c1CCCC2 the INHIBITION was -6.42%. Molecule Cc1cnc(C)c(-c2cccc(-c3ccn(CCN4CCCC4)n3)c2)n1 has an INHIBITION of 55.6%. CN1CCN(C2CCN(CC(O)c3ccccc3)CC2)C1=O (stereo not given) gave an INHIBITION of 16.715%. CC(C)CN1CCC(NCCNc2cccnc2)CC1 was tested, and the INHIBITION was 52.7%. For CCc1ccc(O)c(C(=O)NC2CCN(S(=O)(=O)CC)CC2)c1, the INHIBITION was 44.2%. With CCc1nnc(N[C@H](C)c2cccc(OC)c2)o1 the INHIBITION was 8.48%. Work on NC(=O)CN1CC(O)c2ccccc2S1(=O)=O (stereo not given) yielded an INHIBITION of 37.4%. With Cn1cc(-c2ccc(C3CCCCN3Cc3cccnc3)cn2)cn1 (stereo not given) the INHIBITION was 9.05%. With CN(C)[C@@H]1CCN(C(=O)c2ccsc2)[C@H]1Cc1cccnc1 the INHIBITION was 38.1%. For O=C(COc1ccccc1)N(Cc1ccncc1)C1CC1, the INHIBITION was 61.9%. Work on O=C1CN(C(=O)CCn2c(C(F)(F)F)cc3cccnc32)CCN1 yielded an INHIBITION of 25.6%. NC(=O)c1cccc(CCNCc2cccs2)c1 gave an INHIBITION of 27.7%. COCC(=O)N1CCCC2(CCN(c3cncnc3)C2=O)C1 (stereo not given) gave an INHIBITION of 25.2%. CCN(Cc1nc2c(cnn2C)c(=O)[nH]1)c1cc(C)cc(C)c1 gave an INHIBITION of 64.7%. Molecule CC(=O)c1ccc(S(=O)(=O)NCC2CCN(c3cnccn3)CC2)cc1 has an INHIBITION of 35%. For Cc1cc(C)c(S(N)(=O)=O)cc1C(=O)NCCN1CCCCC1, the INHIBITION was 42.1%. CC1CCCN(CCCNC(=O)c2ccc(N(C)S(C)(=O)=O)cc2Cl)C1 (stereo not given) was tested, and the INHIBITION was 53.7%. Molecule CN1CCC2(CC1)Cc1ccccc1CN(C(=O)CN)C2 has an INHIBITION of 29.2%. CN1Cc2ccccc2CC2(CCN(C(=O)[C@H]3CCCO3)CC2)C1=O gave an INHIBITION of 59.3%. COc1cccc(CC(=O)N2CCc3ncnc(NC(C)C)c3CC2)c1 gave an INHIBITION of -4.55%. Work on COCCNC(=O)C1CN(Cc2nccs2)Cc2ccnn2C1 (stereo not given) yielded an INHIBITION of 29.9%. CC1CCN(CC2CCCN(C(=O)Nc3ccccn3)C2)CC1 (stereo not given) showed an INHIBITION of 55%. CC1CCCCN1C(=O)c1n[nH]c(=O)c2ccccc12 (stereo not given) was tested, and the INHIBITION was 60.2%. Cc1noc(CN(Cc2cccs2)C2CC2)n1 was tested, and the INHIBITION was 47.3%. In the case of COc1cccc(C(=O)N2CCN(C(=O)CCCc3cn[nH]c3)CC2)c1, the INHIBITION is reported as 65.6%. In the case of O=C(NCc1cccnc1-n1cncn1)c1cncc(Br)c1, the INHIBITION is reported as 43.8%. With O=C(NCC1Cn2nnc(-c3ccsc3)c2CO1)N1CCCC1 (stereo not given) the INHIBITION was 2.26%. In the case of CN(C)CC1CN(Cc2coc(-c3cccc(F)c3)n2)CCO1 (stereo not given), the INHIBITION is reported as 11.2%. CC(C)c1nc(C2CCCN(C(=O)c3ccc4c(c3)OCO4)C2)no1 (stereo not given) gave an INHIBITION of 45.1%. Work on CN1CCN(Cc2cccnc2)C(=O)C12CCN(C1CCOC1)CC2 (stereo not given) yielded an INHIBITION of 40.3%. In the case of Cc1cccc(CN2C[C@@H]3CN(C(=O)c4ccnnc4)C[C@@H]3C2=O)c1, the INHIBITION is reported as 4.61%. O=C(O)CCCc1ccc2c(c1)CC(=O)N2 gave an INHIBITION of 24.2%. Work on CCn1ccnc1CN1CCN(CC(O)c2ccc(OC)cc2)CC1 (stereo not given) yielded an INHIBITION of 0.8%. For COc1c(CNCc2cccc(Cn3cncn3)c2)c(C)nn1C, the INHIBITION was -21.8%. For O=C(c1ccncc1)N1CCOC2(COCCN(c3cccnc3)C2)C1 (stereo not given), the INHIBITION was 31.4%. For Fc1ccc2c(c1)C1(CCNCC1)CC2NC1CC1 (stereo not given), the INHIBITION was 95.5%. O=C1N(Cc2ccncc2)CCC12CCCN(c1ncc(F)cn1)C2 (stereo not given) was tested, and the INHIBITION was 39.5%. Work on Cc1cc(NCC2(O)CCOCC2)nc2ccccc12 yielded an INHIBITION of 71.7%. Molecule COc1c(C)cnc(CN2CCOC(Cn3cncn3)C2)c1C (stereo not given) has an INHIBITION of 2.97%. Molecule CC(C)CNC(=O)CNc1c(NCc2ccccn2)c(=O)c1=O has an INHIBITION of -8.8%. For O=C(NC[C@]12COC[C@H]1CN(Cc1cccnc1)C2)c1ccno1, the INHIBITION was 29%. CCOc1ccccc1C(=O)N(C)C(C)c1ccc(S(C)(=O)=O)cc1 (stereo not given) gave an INHIBITION of -162%. In the case of Cc1cc(C(=O)N2CCC3(CC2)CC(c2cccnc2)C(=O)N3)no1 (stereo not given), the INHIBITION is reported as -31.3%. In the case of CCN(CC)C(=O)Cn1ccc2cc(NC(=O)C3CCCCC3)ccc21, the INHIBITION is reported as -3.202%. CCCNC(=O)c1ccc(S(=O)(=O)NCC2(COC)CCCC2)cc1 gave an INHIBITION of 89.7%. Work on c1cc(-c2nnn3c2COC(CNCC2CCOCC2)C3)ccn1 (stereo not given) yielded an INHIBITION of 28.2%. With Cc1noc(C)c1C(=O)N1CCCN(Cc2cscn2)CC1 the INHIBITION was 9.64%. In the case of NC(=O)c1ccc(NC(=O)c2ccncc2F)cn1, the INHIBITION is reported as 9%. Molecule O=C(c1ccco1)N1CCC(n2nc(-c3ccco3)ccc2=O)CC1 has an INHIBITION of -8.12%. Cc1cc(C(=O)NCCc2cn3nc(C)sc3n2)c(C)o1 showed an INHIBITION of -98.6%. For CNS(=O)(=O)c1ccc(CNC(=O)C2CN(C)CCO2)cc1 (stereo not given), the INHIBITION was 50%. For O=C1N(Cc2cccc(F)c2F)CCCC1(O)CNC1CCCC1 (stereo not given), the INHIBITION was 11.5%. Work on CCCNc1ncc(-c2cc(C3CC3)nc(N)c2C#N)cn1 yielded an INHIBITION of 34.4%. For CS(=O)(=O)c1nccn1Cc1ccc(C(N)=O)cc1, the INHIBITION was 19.2%. For O=C1CSC(c2ccc(Cl)cc2Cl)c2c(n(C3CCOCC3)[nH]c2=O)N1 (stereo not given), the INHIBITION was 54.5%. CC(=O)c1ccc(N2CCN(C(=O)c3cc(C(C)C)nn3C)CC2)cc1 was tested, and the INHIBITION was 36.3%. CCOC(=O)[C@]12CCCN(Cc3cccs3)C[C@H]1CN(C(C)C)C2 gave an INHIBITION of 64.3%. With O=C(NCC1CC1)[C@@H]1CC[C@@H]2[C@@H](CCN2Cc2ccc(F)c(F)c2)O1 the INHIBITION was 32.2%. Molecule c1ccc(CN2CCc3nnc(CN4CCCCC4)n3CC2)nc1 has an INHIBITION of -2.84%. Molecule COc1ccc(-c2ccc(C(=O)O)c(F)c2)c(F)c1 has an INHIBITION of 15.2%. COc1c(C)cnc(CN2CCOC(CNc3cccnn3)C2)c1C (stereo not given) was tested, and the INHIBITION was 9.54%. With CCCc1cc(NC2CCc3nc(C)nn3C2)n2ncnc2n1 (stereo not given) the INHIBITION was -2.23%. With CCc1ncc(CN2CCC(CCc3ccccc3)CC2)cn1 the INHIBITION was 37.8%. Molecule CN(C)C(=O)CN1CCC(c2cncc(-c3cccc(Cl)c3)n2)CC1 has an INHIBITION of 0.301%. CCN1CCN(C)C2(CCN(Cc3ccc(C)o3)CC2)C1=O showed an INHIBITION of -93.5%. COCCN1CCO[C@H]2CN(Cc3cc[nH]n3)C[C@H]21 showed an INHIBITION of 40.3%. Molecule Cc1cc(C)n2ncc(CN3C[C@@H](O)[C@H](Oc4ccccc4)C3)c2n1 has an INHIBITION of -5.71%. Work on CN(Cc1ccccc1)CC(C)(C)NC(=O)c1ccon1 yielded an INHIBITION of 38.7%. Work on N#Cc1ncn(CCS(=O)(=O)c2ccc(Cl)cc2)n1 yielded an INHIBITION of 54.3%. COc1ccccc1CN1CCc2c(nc(-c3ccccn3)[nH]c2=O)C1 gave an INHIBITION of 25.6%. O=c1cc(CN2C[C@@H]3CC[C@H]2CN(Cc2ccccc2)C3)[nH]c(=O)[nH]1 showed an INHIBITION of 34%. For CN(C)CCC(Nc1nc(N)nc2c1CCNCC2)c1ccccc1 (stereo not given), the INHIBITION was 68.5%. Cc1ccc(C2CN(CCCC#N)CCO2)c(C)c1 (stereo not given) gave an INHIBITION of -3.47%. In the case of Cc1nc(C2(O)CCCNCC2)sc1CCOc1ccccc1 (stereo not given), the INHIBITION is reported as 49.6%. For Cn1c(N2CCOCC2)nc2cc(C(=O)NCc3cccnc3)ccc21, the INHIBITION was 48.2%. For CC(C)N1CCC2(CCNCC2)C1=O, the INHIBITION was -25.8%. CO[C@@H]1CCN(S(=O)(=O)c2cn(C)cn2)[C@H]1Cc1cnn(C)c1 was tested, and the INHIBITION was 49.1%. CC(=O)N1CCN(C(=O)C2SCCc3sccc32)CC1 (stereo not given) showed an INHIBITION of 8.47%. Molecule COc1ccc(CN2CCC3(CC2)CCN(CC(C)C)C3=O)cc1 has an INHIBITION of 13.2%. Work on CN1CCC(c2nnc(CN3CCOCC3)n2C)CC1 yielded an INHIBITION of 27.7%. Work on CNc1nc2c(s1)C(c1c(F)cccc1Cl)CC(=O)N2 (stereo not given) yielded an INHIBITION of 3.95%. Work on Cc1csc(N2CCN(C(=O)C3(C#N)CCCC3)CC2)n1 yielded an INHIBITION of -9.75%. Work on Cc1nc(CN2Cc3nccn3CC(CN3CCOCC3)C2)cs1 (stereo not given) yielded an INHIBITION of -40.1%. For COCC(=O)N1CC[C@@H](O)[C@@H]1Cc1ccccc1, the INHIBITION was 37.5%. CNC(=O)[C@@H]1C[C@@H](N)CN1Cc1ccc2cccc(OC)c2n1 gave an INHIBITION of 55.5%. O=C(c1n[nH]c(=O)c2ccccc12)N1CCCC1Cn1cccn1 (stereo not given) showed an INHIBITION of 45.9%. Clc1cncc(NCc2cccc(COC3CCOCC3)c2)n1 gave an INHIBITION of -16.8%. O=C(NC1CCC1)[C@H]1C[C@H]2CN(C(=O)Nc3ccc(F)cc3)C[C@@H]1O2 showed an INHIBITION of 1.9%. For CCn1ccnc1CN1CCCN(C(=O)c2scnc2C)CC1, the INHIBITION was 13.64%. OC(COCc1cccs1)Cn1cc(-n2cccc2)cn1 (stereo not given) gave an INHIBITION of 8.46%. Work on CC(C)(C)c1nc(CNc2ccccc2SCCC(N)=O)cs1 yielded an INHIBITION of 77.4%. In the case of c1ncn(CC2CCCN2Cc2csc(C3CCCCC3)n2)n1 (stereo not given), the INHIBITION is reported as 23.5%. O=S(=O)(NCC(O)c1ccoc1)c1ccc(Cl)s1 (stereo not given) was tested, and the INHIBITION was 46.1%. CCc1ccc(C2c3nc[nH]c3CCN2Cc2nccn2CC)nc1 (stereo not given) was tested, and the INHIBITION was 29.3%. Work on O=c1[nH]nc(CNCc2ccc(OC34CCCN(CC3)C4)cc2)[nH]1 (stereo not given) yielded an INHIBITION of 21.085%. For O=C(c1ccccn1)N1C[C@H]2CC[C@@H](C1)N(C(=O)CCc1cccs1)C2, the INHIBITION was 21.8%. With CCC(=O)N1C[C@@H](C(=O)NC)[C@H](c2ccnc(N3CCCC3)n2)C1 the INHIBITION was 1.93%. CC(C)NC(=O)[C@@H]1C[C@H](N)CN1C(=O)C1(c2ccc(Cl)cc2)CCC1 gave an INHIBITION of 41.5%. For O=C(NCC1CC2(CO1)CN(c1nncs1)C2)C1CCC1 (stereo not given), the INHIBITION was 1.36%. CCOc1cc(C(=O)N2CCN(C)CC2)cc2occc12 gave an INHIBITION of 44.1%. Work on COCCn1cc(CCC(=O)Nc2c(C)nn(C)c2C)c2ccccc21 yielded an INHIBITION of 39.4%. With Cn1c(C(=O)N2CC[C@@]3(O)CCCC[C@H]3C2)cc2ccccc21 the INHIBITION was -9.51%. COCCOc1cccc(C(=O)N2CCCCC2c2nccs2)c1 (stereo not given) showed an INHIBITION of -31.5%. OC(COCc1ccco1)CN1CCc2c(ncn2C2CC2)C1 (stereo not given) gave an INHIBITION of -58.7%. With CC(C)NC(=O)[C@@H]1C[C@@H]2CCN(Cc3ccoc3)C[C@H]2O1 the INHIBITION was 53.9%. Work on Cc1cn2nc(N3CCCC3Cn3cccn3)sc2n1 (stereo not given) yielded an INHIBITION of -12.1%. CN(CCS(=O)(=O)c1cc(Cl)ccc1Cl)CC(=O)Nc1ccc(F)cc1 was tested, and the INHIBITION was -8.22%.
